# In PubChem BioAssay (EPA / NIEHS):
# A structure can be active in one record and inactive in another. The source made the active and inactive calls. The calls were made as follows: active = hit-call score of the fitted dose curve at least 0.9, where 1 is the maximum; inactive = score below 0.9.
# Experiment: ATG_TCF_b_cat_CIS: Attagene CIS-FACTORIAL HepG2 Assay for human T-Cell-Factor with beta-catenin (TCF/b-cat) (AID 2282965)
# Conditions: HepG2 TCF/beta-catenin cis-reporter transcription, actives raise or lower the signal
# Description: ATG_CIS is a cell-based, multiplexed-readout assay that uses HepG2, a human liver cell line, with measurements taken at 24 hours after chemical dosing in a 24-well plate.ATG_TCF_b_cat_CIS is one of 52 assay component(s) measured or calculated from the ATG_CIS assay. It is designed to make measurements of mRNA induction, a form of inducible reporter, as detected with fluorescence intensity signals by Reverse transcription polymerase chain reaction (RT-PCR) and Capillary electrophoresis technology.Data from the assay component ATG_TCF_b_cat_CIS was analyzed into 1 assay endpoint. This assay endpoint, ATG_TCF_b_cat_CIS, was analyzed with bidirectional fitting relative to DMSO as the negative control and baseline of activity. Using a type of inducible reporter, measures of mRNA for gain or loss-of-signal activity can be used to understand the reporter gene at the transcription factor-level as they relate to the gene TCF7 and TCF7L2 and LEF1 and TCF7L1. Furthermore, this assay endpoint can be referred to as a primary readout, because this assay has produced multiple assay endpoints where this one serves a reporter gene function. To generalize the intended target to other relatable targets, this assay endpoint is annotated to the dna binding intended target family, where the subfamily is HMG box protein.
# Human liver HepG2 cells are transiently transfected with multiple reporter transcription units (MRTUs) in 6-well plates using FuGene 6 reagent (Roche; 3 ml FuGene/1 mg DNA). The MRTU constructs are regulated by a cis-regulating element (promoter). […] A major difference between the CIS and TRANS system is that in CIS activities of endogenous TFs are measured, whereas the TRANS assay evaluates changes in activities of exogenous, chimeric NR-Gal4 proteins. […] At the end of 24 hour incubation, total RNA was isolated using TriZol reagent (Invitrogen). The isolated RNA is then reverse-transcribed using oligo(dT) primer and Mo-MLV reverse transcriptase (Invitrogen) with DNAse I (Ambion) treatment for 30 min. The one-tenth of the produced cDNA was amplified by PCR using Taq DNA polymerase (Invitrogen) and two reporter sequence-specific primers. The PCR products were fluorescently labeled by primer extension with 6-arboxyfluorescein (6-FAM) 5'-labeled reporter sequence-specific primer (2 min at 95 C, 20 s at 68 C and 10 min at 72 C) and these products were digested with 5U of HpaI (New England Biolabs) for 2h at 37 C. The fragments were purified using Qiaquick PCR columns (Qiagen), analyzed on an ABI 3130xL genetic analyzer (Applied Biosystems) with peak positions identified by using a set of X-rhodamine (ROX)-labeled MapMarker1000 molecular weight standards (BioVentures). The raw capillary electrophoresis data was processed using Attagraph software (Attagene).
SMILES,outcome,AC50
c1ccc2occc2c1,inactive,
Nc1nc(Cl)nc2c1ncn2[C@H]1C[C@H](O)[C@@H](CO)O1,inactive,
CC(=O)O[C@]1(C(C)=O)CC[C@H]2[C@@H]3C=C(Cl)C4=CC(=O)[C@@H]5C[C@@H]5[C@]4(C)[C@H]3CC[C@@]21C,inactive,
O=C(Oc1ccccc1)c1cccc(C(=O)Oc2ccccc2)c1,inactive,
O=C(N[C@@H](c1ccccc1)[C@@H]1CCCCN1)c1cccc(C(F)(F)F)c1Cl,,16.6 µM (active)
Oc1ccc(O)cc1,inactive,
COC(=O)[C@H]1[C@H]2C[C@@H]3c4[nH]c5cc(OC)ccc5c4CCN3C[C@H]2C[C@@H](OC(=O)c2cc(OC)c(OC)c(OC)c2)[C@@H]1OC,,7.31 µM (active)
Cc1ccc(C(C)(C)C)c(O)c1,,161 µM (active)
O=C(O)c1cccnc1,inactive,
O=Cc1ccccc1C=O,inactive,
C/C=C/C=C/C(=O)O,inactive,
CC(=O)S[C@H](C(=O)N[C@H]1Cc2ccccc2[C@H]2CCC[C@@H](C(=O)O)N2C1=O)C(C)C,inactive,
CC(C)NCC(O)c1ccc(O)c(O)c1 (stereo not given),inactive,
CCCCCCC(CCCCCCCCCCC(=O)OCC(COC(C)=O)OC(C)=O)OC(C)=O (stereo not given),,50 µM (active)
CCCCOC(=O)CCCCC(=O)OCCCC,inactive,
O=NO,inactive,
CCCCC(CC)COP(=O)(OCC(CC)CCCC)OCC(CC)CCCC (stereo not given),inactive,
Cc1cn([C@H]2C=C[C@@H](CO)O2)c(=O)[nH]c1=O,inactive,
Cc1c(C)c2c(c(C)c1O)CCC(C)(COc1ccc(CC3SC(=O)NC3=O)cc1)O2 (stereo not given),,18.5 µM (active)
CC(=O)OCC(COC(C)=O)OC(C)=O,inactive,

SMILES,outcome,AC50
COc1ccc(OC(F)(F)F)cc1CN[C@H]1CCCN[C@H]1c1ccccc1,inactive,
CN(C)CCCN(C)CCCN(C)C,inactive,
Cc1occc(=O)c1O,inactive,
CCCCC(CC)COC(=O)CCCCCCCC(=O)OCC(CC)CCCC (stereo not given),inactive,
O=C1OC(c2ccc(O)cc2)(c2ccc(O)cc2)c2ccccc21,,27.5 µM (active)
C=CCCCCCCCCCCCC,inactive,
NC1CCCCC1,inactive,
CC(C)(O)c1ccc(CNC(=O)c2cccnc2Oc2ccc(F)cc2)cc1,inactive,
O=C(O)CN(CC(=O)O)CC(=O)O,inactive,
O=C1c2c(O)cccc2Cc2cccc(O)c21,inactive,
CC(C)c1cccc(C(C)C)c1NC(=O)NS(=O)(=O)c1cc(C(C)(C)O)co1,inactive,
CC(=O)[C@@]1(O)CC[C@H]2[C@@H]3CCC4=CC(=O)CC[C@]4(C)[C@H]3CC[C@@]21C,inactive,
NCCOCCOCCN,inactive,
CC(=O)CC(c1ccccc1)c1c(O)c2ccccc2oc1=O (stereo not given),inactive,
O=C1CCCCC1,inactive,
O=[Si]=O,inactive,
O=C(O)c1[nH]n(-c2ccc(S(=O)(=O)O)cc2)c(=O)c1N=Nc1ccc(S(=O)(=O)O)cc1,inactive,
CCC(C)N(C)C(=O)c1cc2ccccc2c(-c2ccccc2Cl)n1 (stereo not given),,41.7 µM (active)
Cc1cc(SC2=C(O)C[C@@](CCc3ccc(N)cc3)(C(C)C)OC2=O)c(C(C)(C)C)cc1CO,inactive,
N[C@@H](Cc1c[nH]c2ccccc12)C(=O)O,inactive,
